{"source": "PubChem BioAssay", "key": {"[1]": {"biological_target": "Glutathione S-transferase omega-1 (Homo sapiens) (UniProt P78417)", "sequence (P78417 whole entry, looked up)": "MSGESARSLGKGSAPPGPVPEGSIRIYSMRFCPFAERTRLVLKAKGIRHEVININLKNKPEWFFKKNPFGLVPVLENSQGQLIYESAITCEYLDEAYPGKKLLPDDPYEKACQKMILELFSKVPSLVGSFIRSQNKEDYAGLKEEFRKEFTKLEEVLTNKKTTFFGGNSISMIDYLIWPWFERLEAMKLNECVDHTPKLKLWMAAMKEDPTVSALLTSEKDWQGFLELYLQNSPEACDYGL", "assay": "GSTO1 inhibitor hit confirmation, counter-screen for RBBP9 inhibitor project, biochemical, fluorescence polarization, triplicate (AID 2176;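 active = inhibition above the primary screen's cutoff, its mean inhibition plus 3 SD, cut at about 35% in these data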;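 also: loss of polarization as inhibitors block binding of rhodamine sulfonate ester activity probe; 0% = GSTO1 with DMSO and 100% = wells lacking GSTO1 enzyme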)", "conditions": "recombinant GSTO1, probe fluorescence polarization; at 5.96 µM; hits give high values"}, "[2]": {"system": "transactivating tegument protein VP16 (Human herpesvirus 1)", "assay": "VP16 transactivation reporter inhibitors, counter-screen for SRC2 inhibitor project, cell-based, luminescence, single concentration (AID 652007; in the data active = inhibition above about 36%)", "conditions": "cell-based VP16 transactivation luciferase reporter, at 8.9 µM, hits give high values"}, "[3]": {"biological_target": "Nuclear receptor coactivator 2 (Homo sapiens) (UniProt Q15596)", "assay": "SRC2 coactivator transcriptional activity inhibitors, confirmation, cell-based, luminescence, HEK293, triplicate (AID 652008;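 active = mean inhibition above 46.5%, the solvent-only control mean plus 3 SD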;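 also: 0% = DMSO-treated cells and 100% = Gossypol at 36 µM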)", "conditions": "HEK293 GAL4-SRC2 luciferase reporter, at 8.9 µM, hits give high values"}, "[4]": {"biological_target": "Lytic switch protein BZLF1 (Epstein-Barr virus (strain B95-8)) (UniProt P03206)", "sequence (P03206 whole entry, looked up)": "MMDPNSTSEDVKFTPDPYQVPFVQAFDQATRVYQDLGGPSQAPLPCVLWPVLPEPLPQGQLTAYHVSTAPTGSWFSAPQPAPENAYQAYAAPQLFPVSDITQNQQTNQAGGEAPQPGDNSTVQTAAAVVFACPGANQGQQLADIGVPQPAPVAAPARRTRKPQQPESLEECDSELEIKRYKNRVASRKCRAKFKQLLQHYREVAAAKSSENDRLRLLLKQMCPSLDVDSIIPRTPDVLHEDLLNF", "assay": "EBV Zta binding to ZRE DNA, inhibitors, confirmation, biochemical, fluorescence polarization, triplicate (AID 2361;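 active = mean inhibition across triplicate runs above the hit threshold derived for the original primary screen, cut at about 33% in these data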;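 also: 0% = Zta with DMSO and 100% = wells lacking Zta protein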)", "conditions": "at 11.1 µM, hits give high values"}, "[5]": {"system": "Epstein-Barr virus nuclear antigen 1 (EBNA-1), Human herpesvirus 4", "assay": "EBNA-1 DNA-binding inhibition, counter-screen for ZTA inhibitor project, biochemical, fluorescence polarization (AID 2362; call rule not given here)", "conditions": "at 14.8 µM, hits give high values"}, "[6]": {"biological_target": "Oxytocin receptor (Homo sapiens) (UniProt P30559)", "sequence (P30559 whole entry, looked up)": "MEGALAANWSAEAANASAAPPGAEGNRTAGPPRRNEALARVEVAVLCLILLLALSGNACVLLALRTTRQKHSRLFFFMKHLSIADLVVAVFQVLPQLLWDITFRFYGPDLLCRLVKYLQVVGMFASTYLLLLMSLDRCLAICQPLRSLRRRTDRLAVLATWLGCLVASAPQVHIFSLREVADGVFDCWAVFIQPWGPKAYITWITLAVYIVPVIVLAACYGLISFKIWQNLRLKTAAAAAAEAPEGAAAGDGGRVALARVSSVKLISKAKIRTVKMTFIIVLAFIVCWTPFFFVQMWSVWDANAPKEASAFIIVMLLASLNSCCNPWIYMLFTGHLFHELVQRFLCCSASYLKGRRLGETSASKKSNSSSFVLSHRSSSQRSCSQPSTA", "assay": "human OXTR agonists, confirmation, fluorescence, CHO-OTR cells, triplicate (AID 434963);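 also: peak over minimum fluorescence ratio per well during a 100 second FLIPR read; 0% = DMSO alone and 100% = oxytocin high control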", "conditions": "Fluo-8 calcium fluorescence, agonist, at 3 µM, hits give high values"}, "[7]": {"biological_target": "Vasopressin V1a receptor (Homo sapiens) (UniProt P37288)", "sequence (P37288 whole entry, looked up)": "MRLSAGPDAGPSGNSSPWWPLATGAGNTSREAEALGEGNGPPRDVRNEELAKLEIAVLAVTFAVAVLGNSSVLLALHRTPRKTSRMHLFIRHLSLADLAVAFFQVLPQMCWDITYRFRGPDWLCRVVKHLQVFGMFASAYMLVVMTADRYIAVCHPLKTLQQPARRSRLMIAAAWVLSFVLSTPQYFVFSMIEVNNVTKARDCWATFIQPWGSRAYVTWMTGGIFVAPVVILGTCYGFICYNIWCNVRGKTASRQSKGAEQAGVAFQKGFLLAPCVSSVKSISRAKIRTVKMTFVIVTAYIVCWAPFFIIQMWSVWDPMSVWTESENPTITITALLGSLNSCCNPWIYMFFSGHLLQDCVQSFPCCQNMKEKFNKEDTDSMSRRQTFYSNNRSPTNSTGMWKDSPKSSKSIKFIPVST", "assay": "V1a receptor agonists, calcium signal, counter-screen for OXTR agonist project, triplicate, fluorescence, CHO-V1R cells (AID 434991;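 active = mean activation over triplicate exceeds the hit threshold set in the earlier primary screen, cut at about 20% in these data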;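 also: peak over basal fluorescence ratio within a 100 second read; 0% = DMSO alone and 100% = 3 nM vasopressin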)", "conditions": "Fluo-8 calcium fluorescence, at 3 µM, hits give high values"}, "[8]": {"biological_target": "Photoreceptor-specific nuclear receptor (Homo sapiens) (UniProt Q9Y5X4)", "sequence (Q9Y5X4 whole entry, looked up)": "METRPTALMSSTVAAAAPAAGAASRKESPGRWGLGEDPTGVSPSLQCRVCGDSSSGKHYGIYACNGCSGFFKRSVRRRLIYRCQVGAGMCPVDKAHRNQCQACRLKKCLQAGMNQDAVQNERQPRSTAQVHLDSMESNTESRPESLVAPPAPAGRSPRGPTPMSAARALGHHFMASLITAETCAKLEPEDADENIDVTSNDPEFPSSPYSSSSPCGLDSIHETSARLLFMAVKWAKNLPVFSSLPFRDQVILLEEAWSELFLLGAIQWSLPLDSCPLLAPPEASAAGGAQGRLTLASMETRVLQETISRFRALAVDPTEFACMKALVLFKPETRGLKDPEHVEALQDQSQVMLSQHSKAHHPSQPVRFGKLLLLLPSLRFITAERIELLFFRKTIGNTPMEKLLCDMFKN", "assay": "NR2E3 agonists, confirmation, biochemical, TR-FRET (AID 2379; in the data active = activation above about 20%)", "conditions": "cell-free NR2E3 corepressor release, 5 h, at 3.98 µM, hits give high values"}, "[9]": {"biological_target": "Peroxisome proliferator-activated receptor gamma (Homo sapiens) + Nuclear receptor corepressor 2 (Homo sapiens) (UniProt P37231+Q9Y618)", "sequence (P37231 whole entry, looked up)": "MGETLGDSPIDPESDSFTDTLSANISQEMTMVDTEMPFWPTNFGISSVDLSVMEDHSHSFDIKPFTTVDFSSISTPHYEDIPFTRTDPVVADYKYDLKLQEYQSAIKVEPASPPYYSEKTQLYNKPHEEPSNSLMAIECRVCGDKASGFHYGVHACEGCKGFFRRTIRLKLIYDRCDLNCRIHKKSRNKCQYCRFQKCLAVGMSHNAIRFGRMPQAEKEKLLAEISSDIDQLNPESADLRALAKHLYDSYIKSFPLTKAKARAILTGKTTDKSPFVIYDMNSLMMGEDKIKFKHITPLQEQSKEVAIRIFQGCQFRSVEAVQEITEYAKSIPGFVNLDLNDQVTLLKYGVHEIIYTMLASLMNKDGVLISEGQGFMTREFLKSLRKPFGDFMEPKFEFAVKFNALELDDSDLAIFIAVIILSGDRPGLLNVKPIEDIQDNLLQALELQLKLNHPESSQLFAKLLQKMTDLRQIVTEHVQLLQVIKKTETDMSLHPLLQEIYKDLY", "sequence (Q9Y618 whole entry, looked up)": "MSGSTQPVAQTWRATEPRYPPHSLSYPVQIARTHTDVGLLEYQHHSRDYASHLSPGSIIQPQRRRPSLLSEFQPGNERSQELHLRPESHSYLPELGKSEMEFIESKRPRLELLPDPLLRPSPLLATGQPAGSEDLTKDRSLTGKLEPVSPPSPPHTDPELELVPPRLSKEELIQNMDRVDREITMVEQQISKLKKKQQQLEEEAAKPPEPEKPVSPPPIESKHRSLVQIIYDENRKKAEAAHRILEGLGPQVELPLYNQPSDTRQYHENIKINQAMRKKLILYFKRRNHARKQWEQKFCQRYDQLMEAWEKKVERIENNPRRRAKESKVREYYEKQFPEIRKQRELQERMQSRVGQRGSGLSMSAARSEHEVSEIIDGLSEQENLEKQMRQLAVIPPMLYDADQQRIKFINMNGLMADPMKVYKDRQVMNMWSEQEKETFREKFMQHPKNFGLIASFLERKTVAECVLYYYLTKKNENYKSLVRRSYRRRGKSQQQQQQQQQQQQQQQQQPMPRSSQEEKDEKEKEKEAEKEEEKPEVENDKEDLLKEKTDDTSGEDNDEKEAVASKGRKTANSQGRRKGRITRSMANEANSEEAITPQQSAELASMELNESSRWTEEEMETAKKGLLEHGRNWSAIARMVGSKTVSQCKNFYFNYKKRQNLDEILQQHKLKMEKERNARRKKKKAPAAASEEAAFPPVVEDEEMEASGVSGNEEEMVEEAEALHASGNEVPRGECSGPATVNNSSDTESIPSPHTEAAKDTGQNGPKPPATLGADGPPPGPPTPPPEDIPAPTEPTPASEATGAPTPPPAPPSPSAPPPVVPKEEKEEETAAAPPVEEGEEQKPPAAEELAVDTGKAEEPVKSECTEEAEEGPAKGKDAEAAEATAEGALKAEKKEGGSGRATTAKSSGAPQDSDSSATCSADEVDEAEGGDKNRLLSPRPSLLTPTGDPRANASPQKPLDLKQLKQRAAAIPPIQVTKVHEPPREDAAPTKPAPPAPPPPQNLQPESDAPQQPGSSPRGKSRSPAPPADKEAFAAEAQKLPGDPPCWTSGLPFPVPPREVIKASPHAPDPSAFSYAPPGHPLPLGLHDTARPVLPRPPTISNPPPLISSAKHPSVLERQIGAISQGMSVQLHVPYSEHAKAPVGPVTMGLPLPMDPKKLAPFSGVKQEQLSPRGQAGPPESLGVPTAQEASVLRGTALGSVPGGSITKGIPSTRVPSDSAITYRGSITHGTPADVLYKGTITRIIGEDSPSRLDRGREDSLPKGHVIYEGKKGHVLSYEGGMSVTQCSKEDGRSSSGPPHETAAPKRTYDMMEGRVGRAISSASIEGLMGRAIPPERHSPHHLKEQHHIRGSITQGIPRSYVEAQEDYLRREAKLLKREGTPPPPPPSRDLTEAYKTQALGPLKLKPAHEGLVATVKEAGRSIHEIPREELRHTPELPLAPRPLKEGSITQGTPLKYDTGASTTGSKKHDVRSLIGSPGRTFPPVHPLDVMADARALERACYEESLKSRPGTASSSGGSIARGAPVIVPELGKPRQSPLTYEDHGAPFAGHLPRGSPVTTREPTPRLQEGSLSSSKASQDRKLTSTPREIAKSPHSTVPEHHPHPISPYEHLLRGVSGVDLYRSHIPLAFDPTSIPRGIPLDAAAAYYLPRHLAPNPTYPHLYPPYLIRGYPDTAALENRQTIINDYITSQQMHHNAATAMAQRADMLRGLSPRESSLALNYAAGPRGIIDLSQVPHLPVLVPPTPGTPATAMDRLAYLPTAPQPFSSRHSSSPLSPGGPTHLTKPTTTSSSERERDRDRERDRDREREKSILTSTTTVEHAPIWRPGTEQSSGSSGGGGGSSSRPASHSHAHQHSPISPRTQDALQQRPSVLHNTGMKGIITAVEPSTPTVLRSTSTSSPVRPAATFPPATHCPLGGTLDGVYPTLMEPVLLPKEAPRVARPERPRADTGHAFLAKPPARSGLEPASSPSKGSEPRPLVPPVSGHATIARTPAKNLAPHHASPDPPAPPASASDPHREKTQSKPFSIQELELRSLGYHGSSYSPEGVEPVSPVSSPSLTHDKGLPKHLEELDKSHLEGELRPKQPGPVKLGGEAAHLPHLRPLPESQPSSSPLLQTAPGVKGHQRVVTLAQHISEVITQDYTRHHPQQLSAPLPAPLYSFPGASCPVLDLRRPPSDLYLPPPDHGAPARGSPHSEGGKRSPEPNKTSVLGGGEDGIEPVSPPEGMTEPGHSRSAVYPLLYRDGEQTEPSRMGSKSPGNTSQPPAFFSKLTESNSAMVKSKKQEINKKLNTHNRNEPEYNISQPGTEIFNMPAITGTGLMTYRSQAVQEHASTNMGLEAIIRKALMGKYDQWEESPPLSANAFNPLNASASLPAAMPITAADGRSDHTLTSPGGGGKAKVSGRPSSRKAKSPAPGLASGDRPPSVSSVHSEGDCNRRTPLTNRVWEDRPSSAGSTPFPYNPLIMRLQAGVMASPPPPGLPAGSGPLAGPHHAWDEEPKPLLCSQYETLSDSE", "assay": "agonists of PPARg-NCOR2 corepressor interaction, counter-screen for NR2E3 agonist project, biochemical, TR-FRET (AID 504787; in the data active = inhibition above about 20%;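 also: 0% = DMSO vehicle and 100% = wells without protein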)", "conditions": "TR-FRET PPARg-NCOR2 coregulator interaction, at 3.98 µM, hits give high values"}, "[10]": {"biological_target": "Nuclear receptor coactivator 3 (Homo sapiens) (UniProt Q9Y6Q9)", "assay": "SRC3 coactivator transcriptional activity inhibitors, confirmation, cell-based, luminescence, quadruplicate (AID 588792;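 active = mean inhibition over 43.08%, the solvent-only control mean plus 3 SD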;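 also: 0% = DMSO treated cells and 100% = gossypol at 36 µM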)", "conditions": "HEK293 GAL4-SRC3 luciferase reporter, at 3.6 µM, hits give high values"}, "[11]": {"system": "transactivating tegument protein VP16 (Human herpesvirus 1), Gal4-VP16 luciferase reporter", "assay": "VP16 transactivation inhibitors, counter-screen for SRC3 inhibitor project, cell-based, luminescence, high throughput (AID 588794; in the data active = inhibition above about 30%)", "conditions": "mammalian cells, VP16-driven luciferase reporter luminescence; at 3.6 µM; hits give high values"}, "[12]": {"assay": "StAR promoter reporter inhibitors, counter-screen for LRH-1 inverse agonist project, cell-based, luminescence, high throughput (AID 651611; in the data active = inhibition above about 28%)", "conditions": "StAR promoter luciferase reporter counterscreen, at 3.6 µM, hits give high values"}, "[13]": {"biological_target": "Nuclear receptor subfamily 5 group A member 2 (Homo sapiens) (UniProt O00482)", "assay": "LRH-1 (NR5A2) inverse agonists, retest, confirmation, cell-based, luminescence (AID 651613; in the data active = inhibition above about 42%;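 also: 0% = vehicle wells and 100% = parental cells lacking receptor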)", "conditions": "cell-based LRH-1 luciferase reporter, inverse agonism; at 3.6 µM; hits give high values"}, "[14]": {"biological_target": "Steroidogenic factor 1 (Homo sapiens) (UniProt Q13285)", "assay": "SF1 (NR5A1) inverse agonists, counter-screen for LRH-1 inverse agonist project, cell-based, luminescence, high throughput (AID 651614; in the data active = inhibition above about 44%;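 also: cells cotransfected with StAR promoter reporter and SF1 expression vector; 0% = vehicle on cells with receptor and 100% = vehicle on cells lacking receptor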)", "conditions": "cell-based SF1 luciferase reporter, at 3.6 µM, hits give high values"}, "[15]": {"assay": "VP16 transactivation reporter inhibitors, counter-screen for LRH-1 inverse agonist project, cell-based, luminescence, high throughput (AID 651615; in the data active = inhibition above about 33%)", "conditions": "Gal4-VP16 luciferase reporter cells, at 3.6 µM, hits give high values"}, "[16]": {"biological_target": "Galanin receptor type 2 (Homo sapiens) (UniProt O43603)", "assay": "GALR2 antagonists, retest of hits, confirmation, cell-based (AID 866; in the data active = inhibition above about 27%;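 also: cells stimulated with galanin at about its EC80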)", "conditions": "GALR2-expressing cells, antagonist mode, at 4 µM, hits give high values"}, "[17]": {"assay": "inhibitors of NFAT-driven beta-lactamase reporter, confirmation, counter-screen for GALR2 antagonist project, CHO NFAT-bla cells, FRET readout (AID 867;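 active = inhibition above the mean inhibition across tested compounds plus 3 SD, cut at about 27% in these data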;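 also: 0% = 500 nM thapsigargin stimulated wells and 100% = unstimulated BSA only wells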)", "conditions": "thapsigargin-stimulated, at 4.2 µM, hits give high values"}}, "note": "A number with no mark means an inactive call. The list shows a part of the results. Active and inactive are the calls of the source.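 The calls were made as follows, unless noted: active = mean activation above about 20% derived from the earlier single-dose screen (limit read from the data); inactive = the rest.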", "data": [{"smiles": "Cc1ccc(N(Cc2cc(=O)[nH]c3ccccc23)C(=O)CCl)cc1", "values": [{"measurement": "inhibition", "setting": "[1]", "result": "90% (active)"}, {"measurement": "inhibition", "setting": "[2]", "result": 33.7, "unit": "%"}, {"measurement": "inhibition", "setting": "[3]", "result": "51.6% (active)"}]}, {"smiles": "CCN1CCN(CCNC(=O)c2ccc(/C=C3/Sc4ccccc4N(Cc4cccc(C)c4)C3=O)cc2)CC1", "values": [{"measurement": "inhibition", "setting": "[4]", "result": "49.5% (active)"}, {"measurement": "inhibition", "setting": "[5]", "result": 1.16, "unit": "%"}]}, {"smiles": "NC(=O)C1=C[C@H](c2csc3ccccc23)C[C@H](OCc2ccc(CO)cc2)O1", "values": [{"measurement": "activation", "setting": "[6]", "result": 17.8, "unit": "%"}, {"measurement": "activation", "setting": "[7]", "result": 10.2, "unit": "%"}]}, {"smiles": "CN(Cc1ccccc1)Cc1ccccc1F", "values": [{"measurement": "activation (reported as inhibition)", "setting": "[8]", "result": -2.78, "unit": "%"}, {"measurement": "inhibition", "setting": "[9]", "result": -3.03, "unit": "%"}]}, {"smiles": "CCN(CCCNC(=O)c1ccc2c(c1)NC(=O)CN2C)c1cccc(C)c1", "values": [{"measurement": "inhibition", "setting": "[1]", "result": "36.3% (active)"}, {"measurement": "inhibition", "setting": "[10]", "result": 10.3, "unit": "%"}, {"measurement": "inhibition", "setting": "[11]", "result": 1.36, "unit": "%"}]}, {"smiles": "C/C(=N\\NS(=O)(=O)c1ccc(Cl)cc1)c1ccc(NC(=O)c2ccco2)cc1", "values": [{"measurement": "activation", "setting": "[6]", "result": 17.6, "unit": "%"}, {"measurement": "activation", "setting": "[7]", "result": 11.1, "unit": "%"}]}, {"smiles": "CCC(=O)Nc1ccc(Nc2nc(Cl)nc(Nc3ccc(NC(=O)CC)cc3)n2)cc1", "values": [{"measurement": "inhibition", "setting": "[4]", "result": -2.63, "unit": "%"}, {"measurement": "inhibition", "setting": "[5]", "result": 5.66, "unit": "%"}]}, {"smiles": "Cc1nn(-c2ccccc2)c(C)c1NC(=O)CCl", "values": [{"measurement": "inhibition", "setting": "[1]", "result": "83.7% (active)"}, {"measurement": "inhibition", "setting": "[12]", "result": "28.1% (active)"}, {"measurement": "inhibition", "setting": "[13]", "result": 35.5, "unit": "%"}, {"measurement": "inhibition", "setting": "[14]", "result": "61.1% (active)"}, {"measurement": "inhibition", "setting": "[15]", "result": -83.9, "unit": "%"}]}, {"smiles": "CC1=C/C(=N\\OS(=O)(=O)c2ccccc2)C=CC1=O", "values": [{"measurement": "inhibition", "setting": "[16]", "result": "90% (active)"}, {"measurement": "inhibition", "setting": "[17]", "result": "83.7% (active)"}, {"measurement": "inhibition", "setting": "[1]", "result": 7.61, "unit": "%"}]}, {"smiles": "N#Cc1ccccc1Sc1ccccc1C(=O)OCC(=O)NC1CCCCC1", "values": [{"measurement": "activation (reported as inhibition)", "setting": "[8]", "result": 10.1, "unit": "%"}, {"measurement": "inhibition", "setting": "[9]", "result": "21.8% (active)"}]}, {"smiles": "CCCc1ccc(OCC(=O)NNC(=S)NC(=O)c2ccco2)cc1", "values": [{"measurement": "activation", "setting": "[6]", "result": 13.2, "unit": "%"}, {"measurement": "activation", "setting": "[7]", "result": 20.2, "unit": "%"}]}, {"smiles": "COc1ccc(N2CCN(C(=O)CN3C(=O)COc4ccccc43)CC2)cc1", "values": [{"measurement": "inhibition", "setting": "[4]", "result": -8.37, "unit": "%"}, {"measurement": "inhibition", "setting": "[5]", "result": -9.94, "unit": "%"}]}, {"smiles": "Cn1cnc2c1c(=O)n(Cc1ccccc1C#N)c(=O)n2C", "values": [{"measurement": "inhibition", "setting": "[4]", "result": -1.92, "unit": "%"}, {"measurement": "inhibition", "setting": "[5]", "result": -2.72, "unit": "%"}]}, {"smiles": "O=C1C(=O)N(CCN2CCOCC2)C(c2cccc(Cl)c2)/C1=C(/O)c1ccc2c(c1)OCO2", "note": "(centres undefined)", "values": [{"measurement": "activation (reported as inhibition)", "setting": "[8]", "result": "32.8% (active)"}, {"measurement": "inhibition", "setting": "[9]", "result": "31.2% (active)"}]}, {"smiles": "Cc1cccc(NC(=O)c2sc3nc(N4CCOCC4)c4c(c3c2N)CCCC4)c1", "values": [{"measurement": "activation (reported as inhibition)", "setting": "[8]", "result": -1.32, "unit": "%"}, {"measurement": "inhibition", "setting": "[9]", "result": -0.47, "unit": "%"}]}, {"smiles": "c1ccc(C2CNCc3c2ccc2ccccc32)cc1", "note": "(centres undefined)", "values": [{"measurement": "activation", "setting": "[6]", "result": 15.8, "unit": "%"}, {"measurement": "activation", "setting": "[7]", "result": 6.47, "unit": "%"}]}, {"smiles": "C#CCOCCOCCOCCNc1nc(N2CCN(C(=O)CCCCCCCCCCNC(=O)[C@H]([C@@H](C)CC)n3cc(CCCCN=C(N)N)nn3)CC2)nc(N2CCN(C(=O)CCCCCCCCCCNC(=O)[C@H](CO)n3cc(CCCSC)nn3)CC2)n1", "values": [{"measurement": "inhibition", "setting": "[4]", "result": "57.5% (active)"}, {"measurement": "inhibition", "setting": "[5]", "result": 1.4, "unit": "%"}]}, {"smiles": "COc1cccc(CNCCc2c[nH]c3ccccc23)c1OCc1ccccc1F", "values": [{"measurement": "activation", "setting": "[6]", "result": 14.2, "unit": "%"}, {"measurement": "activation", "setting": "[7]", "result": 12.1, "unit": "%"}]}, {"smiles": "CC1(C)Cc2ccccc2-c2[nH]c(=S)[nH]c(=O)c21", "values": [{"measurement": "activation (reported as inhibition)", "setting": "[8]", "result": "28.7% (active)"}, {"measurement": "inhibition", "setting": "[9]", "result": "25.9% (active)"}]}, {"smiles": "CC(CO)(CO)NC(=O)c1ccc(=O)[nH]n1", "values": [{"measurement": "activation", "setting": "[6]", "result": -0.33, "unit": "%"}, {"measurement": "activation", "setting": "[7]", "result": 0.63, "unit": "%"}]}, {"smiles": "COc1cc2[nH]c(=S)n(Cc3ccc(C)o3)c(=O)c2cc1OC", "values": [{"measurement": "activation (reported as inhibition)", "setting": "[8]", "result": -5.72, "unit": "%"}, {"measurement": "inhibition", "setting": "[9]", "result": -2.05, "unit": "%"}]}, {"smiles": "CC1(C)CC[C@@]2(C(=O)O)C(C1)C1=CCC3[C@@]4(C)CC[C@H](O)C(C)(C)C4CC[C@@]3(C)[C@]1(C)C[C@H]2O", "note": "(some centres undefined)", "values": [{"measurement": "activation", "setting": "[6]", "result": "67.3% (active)"}, {"measurement": "activation", "setting": "[7]", "result": 1.34, "unit": "%"}]}, {"smiles": "COc1cc(C(CCN2CCN(c3ccccc3)CC2)c2c(OC)cc(OC)c3ccc(=O)oc23)cc(OC)c1OC", "note": "(centres undefined)", "values": [{"measurement": "activation", "setting": "[6]", "result": -0.33, "unit": "%"}, {"measurement": "activation", "setting": "[7]", "result": 0.28, "unit": "%"}]}, {"smiles": "CN(C)CCCN(C(=O)c1ccc(S(=O)(=O)N2CCCCCC2)cc1)c1nc2ccc(Br)cc2s1", "values": [{"measurement": "activation", "setting": "[6]", "result": 6.69, "unit": "%"}, {"measurement": "activation", "setting": "[7]", "result": 11.3, "unit": "%"}]}]}
